The values below come from the supplement of paper PMC3334620.

The full ranking holds about 33,000 sequences; the median of “E-score (-0.5 to 0.5)” is about -0.016, and the highest 2% start at about 0.32. This is one part of a sample in which the highest values are shown more often than they occur.

The target in this assay is T1, Stp1 (UniProt B3LFK1).
T1 sequence: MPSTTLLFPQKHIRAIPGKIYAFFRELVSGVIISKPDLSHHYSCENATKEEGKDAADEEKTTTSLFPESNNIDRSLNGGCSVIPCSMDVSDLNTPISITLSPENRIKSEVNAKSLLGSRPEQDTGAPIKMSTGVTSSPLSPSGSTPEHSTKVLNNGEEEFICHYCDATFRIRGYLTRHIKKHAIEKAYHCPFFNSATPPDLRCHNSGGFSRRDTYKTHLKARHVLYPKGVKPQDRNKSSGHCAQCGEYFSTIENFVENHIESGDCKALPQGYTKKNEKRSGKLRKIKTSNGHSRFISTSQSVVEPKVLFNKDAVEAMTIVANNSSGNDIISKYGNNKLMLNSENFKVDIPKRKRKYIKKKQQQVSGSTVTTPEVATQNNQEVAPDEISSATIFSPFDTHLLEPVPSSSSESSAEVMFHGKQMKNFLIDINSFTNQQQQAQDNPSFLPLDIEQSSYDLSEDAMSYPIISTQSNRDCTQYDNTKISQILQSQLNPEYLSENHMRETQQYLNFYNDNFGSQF
Kind of assay: PBM E-score (8-mer binding enrichment) (E-score (-0.5 to 0.5)); higher = stronger / more preferred TF binding. Conditions: protein concentration: 200 nM; construct: GST-full length. On the procedure:
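Universal 'all 10-mer' protein binding microarrays (Agilent AMADID 015681) probed with GST-tagged S. cerevisiae TFs (full-length or DBD) made by in vitro transcription/translation (PURExpress), about 100-200 nM. Bound TF was detected with fluorescent anti-GST. Each ungapped 8-mer (which stands for itself and its reverse complement) is scored by the PBM enrichment score (E-score), a modified Wilcoxon-Mann-Whitney statistic from -0.5 to +0.5, computed with the Universal PBM Analysis Suite. Scale: above 0.35 generally sequence-specific binding.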
As for CGATAAAC, the “PBM E-score” value stood at 0.0166. Regarding AGTTTTGC, the “PBM E-score” value is 0.203. In the case of CGAGGCGC it was 0.456; in that of CAGTGGGG, -0.239; in that of CGACGCCC, 0.0245. The value for ATAACCCC was -0.223; that for CGAGCCGC was 0.385. The value for ACGCCGTA was 0.471.

AGGGCGAT: the “PBM E-score” value is 0.0677.

For AGGCGTCA, the “PBM E-score” value amounted to 0.172. In the case of ATCGCCTC it was 0.356; in that of AGCGAACT, 0.00922. For the sequence AGACATTC, the “PBM E-score” value came to -0.19. In the case of ACGGCTCT it was 0.454; in that of AAGAGGCA, 0.363; in that of AGCGCCCA, -0.225. In the case of CGGCGAAG it was 0.292.

Take CGGCACCG: the “PBM E-score” value was 0.437. In the case of ACGGCTAA it was 0.377. In the case of CGTCAGAG it was -0.0954; in that of AGGCGCGA, 0.392; in that of GCGGCGAC, 0.434. The value for AGGAGGCG was 0.201; that for TCGCGGAA was -0.0668.

On to CAGCACTA, for which the “PBM E-score” value is -0.0254. As for AACAGAGC, the “PBM E-score” value is 0.00906. In the case of CCGAGGAG it was -0.0986; in that of CAATAAAG, 0.217; in that of AATCGCCG, 0.431. In the case of ACATTCAC it was -0.0143; in that of CGTTGACA, 0.0374; in that of AGGACCAT, -0.113.

Take AGATGCAA: the “PBM E-score” value is -0.0126. In the case of GGCGCCGA it was 0.421.

ACTCCAGG: the “PBM E-score” value was -0.175. The value for CGCGGAGA was 0.109; that for GACGCCCC was -0.00392; that for CTCGCCAA was 0.0165. In the case of TCCGTTCA it was 0.0192. The value for AGAACGCT was -0.11; that for GACTAGCC was -0.194.

As to AGCCGCTA, the “PBM E-score” value is 0.119.

As for GACGGCCC, the “PBM E-score” value was 0.069.

In the case of ACACGCCA, the “PBM E-score” value worked out at 0.0386. The value for CTCTTAGC was 0.0466. In the case of CAAAGGCG it was 0.129. In the case of CCAATAGG it was 0.0256; in that of AAAAGCCT, -0.0406; in that of GAAAGACC, -0.321. Take GAGGCGAC: the “PBM E-score” value was 0.155. The value for ACGCCGCT was 0.423; that for CCACACGG was 0.385.

On to CACAGTAA, for which the “PBM E-score” value was 0.209.

Consider ACGGCTCA, for which the “PBM E-score” value turned out to be 0.403. The value for CTTGCTTA was -0.203; that for GCACGAAC was 0.101. In the case of AGGTGCCG it was 0.385; in that of AACGGCTA, 0.372; in that of ATCTCCTC, -0.209. Consider AACTAACC, for which the “PBM E-score” value was 0.117. As to TTCAACAA, the “PBM E-score” value stood at 0.167. The value for AAGCGAGC was 0.0162; that for ACCGGCAT was 0.0121. The value for GAGGGTAC was -0.22.

Turning to CCCTCTTC, the “PBM E-score” value is -0.308. The value for GCAGGAGA was -0.303; that for CACTAGTG was 0.056; that for GCCGTACA was 0.459. In the case of AGGCGTCG it was 0.253; in that of AGTCGATC, -0.128; in that of ATGGCAAA, 0.197. The value for AGCGCCAA was -0.059.

As for AGGGCACT, the “PBM E-score” value came out at 0.239. Turning to AGGACTGC, the “PBM E-score” value is -0.256.

Consider AGGGTCGC, for which the “PBM E-score” value is 0.0437. Turning to TCCTTGCA, the “PBM E-score” value was -0.0871.

Consider CGAGGCAA, for which the “PBM E-score” value was 0.359. In the case of AGGTAAGC it was -0.118; in that of ATGAGTAC, 0.0493. The value for AACCGTAC was -0.0138; that for CCGCGCAG was 0.221; that for AGCTGCGA was -0.129. Regarding GGGCCTCA, the “PBM E-score” value is -0.0568. For CGCCTTGC, the “PBM E-score” value was 0.35. In the case of AGCCTGCG it was -0.245; in that of CGGCGTTA, 0.454.
